From PubChem BioAssay (NCATS) come the findings set out here.

Results filed as inconclusive are left out. Unmarked numbers belong to inactive results. Calls follow the shape of the dose curve; as a rule, active = well fitted curve in the direction sought with a large enough effect; inconclusive = small, poorly fitted or top-dose-only effect, or another doubt; inactive = no such curve, though single readings can be large or run the other way. Residues, ends and D or L forms follow the SMILES beside them. *: point of attachment. Cbz = O=C(OCc1ccccc1)*
% is scaled to controls: 0 for no effect and ±100 for the full control effect.

Chain of Metallo-beta-lactamase type 2 (Klebsiella pneumoniae) (C7C422 whole entry, looked up): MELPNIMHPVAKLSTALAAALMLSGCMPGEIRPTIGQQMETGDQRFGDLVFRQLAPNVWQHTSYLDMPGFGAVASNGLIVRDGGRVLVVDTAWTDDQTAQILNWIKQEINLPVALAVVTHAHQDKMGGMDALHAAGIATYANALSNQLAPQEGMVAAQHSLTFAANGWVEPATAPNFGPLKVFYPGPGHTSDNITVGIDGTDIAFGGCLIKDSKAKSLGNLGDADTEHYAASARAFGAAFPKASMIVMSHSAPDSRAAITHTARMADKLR

This assay has as its target Metallo-beta-lactamase type 2 (Klebsiella pneumoniae) (UniProt C7C422). The assay can be described thus: qHTS to identify inhibitors of the New Delhi Metallo-beta-lactamase (NDM): assay validation screen against the NCATS LOPAC Collection (AID 1794843).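 Also: nitrocefin turnover by NDM-1 measured as 485 nm absorbance at plateau.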 As to conditions: NDM-1 enzyme, nitrocefin hydrolysis, absorbance 485 nm; series mostly up to 38.4 µM; activity change, negative = inhibition: at the top concentration. The text has this: Assay Submitter (PI): James Inglese Ph.D., Patricia Dranchak Ph.D., Mahesh Aitha Ph.D.
Assay Development and Screening Technology Laboratory (ADST)
National Center for Advancing Translational Sciences (NCATS), Rockville, MD
National Institute of Health (NIH), Bethesda, Maryland
The metallo-beta-lactamases (MBL) are a main antibiotic resistance mechanism evolved by bacteria. There is an urgent clinical need for MBL inhibitors to mitigate this growing threat. To support a machine-based learning study, qHTS has been used to experimentally test inhibitors identified by prediction tools.
PROTOCOL TABLE (as described by Inglese et al., 2007)
SEQUENCE No. (e.g., 1, 2, 3, etc.); […] (e.g., enzyme, Incubation, Reagent, etc.); VALUE; DESCRIPTION
1; NDM-1; 4 uL of 3 nM enzyme in 50 mM HEPES (pH 7.0), 1 uM Zn2SO4, 0.01% Tween20; Use BioRaptr to dispense into Aurora black, clear bottom low base 1536-well plates
2; Compounds; 23 nL; Use Pin Tool (Wako) to transfer DMSO control and library compounds in DMSO
4; Reagent; 2 uL of 50 uM nitrocefin
6; Detector; Absorbance at 485 nm (bandwidth = 5 nm, 25 flashes/well) on Tecan Infinity
NOTES (numbers refer to sequence above)
1; Column 1 of each plate received assay buffer without enzyme and columns 2-48 received enzyme for a final assay concentration of 2 nM.
2; Control plate contained DMSO in columns 1, 2, 3, and 4.
3; Compound interaction with enzyme.
5; Substrate interaction with enzyme, plateau phase of kinetics.
6; Default reader settings were applied for absorbance read at 485 nm, bandwidth = 5 nm, 25 flashes/well.
Inglese J, Shamu CE, Guy RK. 2007. Reporting data from high-throughput screening of small-molecule libraries. Nat Chem Biol. doi:10.1038/nchembio0807-438
Yasgar A, Shinn P, Jadhav A, Auld D, Michael S, Zheng W, Austin CP, Inglese J, Simeonov A. 2008. Compound Management for Quantitative High-Throughput Screening. J Lab Autom 13:79 - 89. doi:10.1016/j.jala.2007.12.004
Turning to `NC/C=C\C(=O)O`, the “activity change, negative = inhibition” value is 6.44%.
For `CC(=O)N[C@@H](Cc1c[nH]c2ccccc12)C(=O)OCc1cc(C(F)(F)F)cc(C(F)(F)F)c1` the value was -1.09%.
The result for `CC(=O)O[C@H]1CC2(C)[C@@H](C[C@@H](O)[C@H]3[C@@]4(C)CC[C@@H](O)[C@@H](C)[C@@H]4CC[C@@]32C)C1=C(CCC=C(C)C)C(=O)O` (stereo not given in full) reads 3.99%.
For `CCCn1c(=O)c2[nH]c(-c3ccc(S(=O)(=O)O)cc3)nc2n(CCC)c1=O` the value was -13.5%.
Take `COc1ccccc1N1CCN(CCCCN2C(=O)c3ccccc3C2=O)CC1`: the “activity change, negative = inhibition” value is 2.92%.
For `Cc1cccc(C2CN(C)CCc3c2cc(O)c(O)c3Cl)c1` (stereo not given) the value was -10.2%.
Turning to `Cn1c(=O)c2c(nc(/C=C/c3cccc(Cl)c3)n2C)n(C)c1=O`, the “activity change, negative = inhibition” value is -6.93%.
The result for `NC(N)=NC(N)=Nc1cccc(Cl)c1` reads 5.06%; that for `CC(N)=O`, 1.98%; that for `CC[C@@H]1Cc2cc(O)ccc2C2=C1c1ccc(O)cc1C[C@H]2CC`, -0.756%.
Consider `O=[N+]([O-])c1cccc2cn[nH]c12`, for which the “activity change, negative = inhibition” value is 2.37%.
The result for `COc1cc(/C=C(\C#N)C(=O)c2ccc(O)c(O)c2)cc(I)c1O` reads 27.4%; that for `N[C@@H](CCCC(=O)O)C(=O)O`, 1.92%; that for `COC(=O)[C@H](NC(=O)c1cc(-c2ccccc2)nc2ccccc12)c1ccccc1`, -0.582%.
For `COc1ccc(CCN(C)CCc2ccc(OC)c(OC)c2)cc1OC` the value was -0.737%; for `CC1C(=O)N(C)C(=O)c2nc[nH]c21` (stereo not given), 1.88%.
The result for `C=C(C)C1CC=C(C(=O)O)CC1` (stereo not given) reads -0.623%; that for `CCn1c(=O)[nH]c2cc(Cl)c(Cl)cc21`, 12.9%.
`OC[C@H]1O[C@H](n2cnc3c(N[C@H]4CCC[C@@H]4O)ncnc32)[C@H](O)[C@@H]1O`: the “activity change, negative = inhibition” value is 5.44%.
On to `COc1cc(C(O)CO)ccc1O` (stereo not given), for which the “activity change, negative = inhibition” value was -0.121%.
On to `NCCS(=O)O`, for which the “activity change, negative = inhibition” value was 5.51%.
For `CCCC(=O)NCCc1c2n(c3ccc(OC)cc13)CCCc1ccccc1-2` the value was -3.08%; for `COc1cc(CNC(=O)CCCCCCC(C)C)ccc1O`, -0.381%; for `C[N+](C)(C)CC=O`, -2.37%.
As to `O=c1ccn([C@@H]2O[C@H](COP(=O)(O)OP(=O)(O)O)[C@@H](O)[C@H]2O)c(=O)[nH]1`, the “activity change, negative = inhibition” value is -8.38%.
For `C[C@]12C=CC(=O)C=C1CC[C@@H]1C2=CC[C@]2(C)[C@@H](C(=O)CN3CCN(c4cc(N5CCCC5)nc(N5CCCC5)n4)CC3)CC[C@@H]12` the value was 4.75%.
The result for `N[C@@H](Cc1c[nH]c2ccccc12)C(=O)O` reads 1.99%.
Take `Nc1nc2[nH]c(=O)cnc2c(=O)[nH]1`: the “activity change, negative = inhibition” value is 0.0494%.
The result for `CC(C)[C@H](NC(=O)OCc1ccccc1)C(=O)N[C@H](C=O)Cc1ccccc1` (Cbz-Val-Phe-aldehyde) reads -4.9%.
For `CCCCCCN(CCCCCC)C(=O)Cc1c(-c2ccc(F)cc2)[nH]c2ccccc12` the value was -2.87%; for `CN1Cc2sccc2C(c2ccc(O)c(O)c2)C1` (stereo not given), -0.833%; for `CN(C)C(=O)/N=N/C(=O)N(C)C`, 1.48%.
The result for `CC[n+]1c(/C=C/C=C2/N(C)c3ccccc3C2(C)C)sc2ccccc21` reads 3.86%; that for `O=C(O)c1cc2cc(F)ccc2[nH]1`, 1.36%.
Take `Cn1c(=O)[nH]c2ncn(C)c2c1=O`: the “activity change, negative = inhibition” value was -2.79%.
Regarding `CCOC(=O)C12CC1/C(=N/O)c1ccccc1O2` (stereo not given), the “activity change, negative = inhibition” value was 0.433%.
For `CCCCCCCCCC(=O)NC(CN1CCOCC1)[C@H](O)c1ccccc1` (stereo not given in full) the value was -2.42%; for `Cc1ccc([N+](=O)[O-])cc1S(=O)(=O)N(C)C`, -1.74%.
For `CO/N=C(\C(=O)N[C@@H]1C(=O)N2C(C(=O)O)=C(CSc3nc(=O)c(O)nn3C)CSC12)c1csc(N)n1` (stereo not given in full) the value was -1.1%; for `COC(=O)C1=C(C)NC(C)=C([N+](=O)[O-])C1c1ccccc1C(F)(F)F` (stereo not given), 9.15%.
